Assay outcomes as filed in PubChem BioAssay.
RORgamma inh: inhibitors of mouse ROR gamma transcriptional activity. P51450. Drosophila S2 Gal4-RORgamma UAS-luciferase reporter, 20 h. Potency, µM (series often up to 53.6 µM), inactives show at the highest dose activity change, negative = inhibition, usual class: inhibitors. 310,000 tested, 5.4% active; further: potency means the concentration at half of the fitted maximal effect; nearly all actives have a fitted effect of over 60% in size
Target sequence (P51450 whole entry, looked up, the tested form may be a part): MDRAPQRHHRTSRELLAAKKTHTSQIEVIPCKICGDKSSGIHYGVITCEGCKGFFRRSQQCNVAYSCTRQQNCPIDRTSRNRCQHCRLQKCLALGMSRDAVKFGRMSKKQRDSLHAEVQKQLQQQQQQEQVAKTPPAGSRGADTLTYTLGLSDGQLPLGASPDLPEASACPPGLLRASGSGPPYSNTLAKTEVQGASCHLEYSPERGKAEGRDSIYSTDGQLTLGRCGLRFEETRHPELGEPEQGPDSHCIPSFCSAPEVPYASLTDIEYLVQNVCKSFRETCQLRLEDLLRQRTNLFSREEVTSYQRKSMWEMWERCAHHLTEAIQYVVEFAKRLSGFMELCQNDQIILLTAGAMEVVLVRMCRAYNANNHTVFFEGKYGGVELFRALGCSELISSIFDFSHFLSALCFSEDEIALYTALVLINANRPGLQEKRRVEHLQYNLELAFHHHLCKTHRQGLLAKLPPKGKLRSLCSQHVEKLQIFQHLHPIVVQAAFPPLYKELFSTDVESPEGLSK
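Drosophila Schneider cells stably carrying a metallothionein-driven Gal4 DBD–ROR gamma fusion and a UAS-Photinus luciferase reporter were exposed to compound for 1 hr, then induced with copper sulfate (700 uM final) for 20 hr at ambient temperature before luminescence reading.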
IL-1B inflam inh: blocks inflammasome-driven IL-1 beta release; THP-1 LPS/ATP IL-1B secretion, AlphaLISA, 16 h; stronger effect = lower value; activity change, % at 57.5 µM; 360,000 tested, 4.7% active; AID 743279; in the data active means activity change below about -50%; inconclusive means mostly about -30% to -49%
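THP-1 cells pretreated 1 hr with compounds (up to 57.5 uM final), then stimulated with LPS (250 ng/mL final) plus ATP (1.25 mM final); secreted IL-1B measured by AlphaLISA after 16 hr, decreased signal indicating inhibition.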
DT40 TDP1 no CPT: qHTS for Inhibitors of human tyrosyl-DNA phosphodiesterase 1 (TDP1): qHTS in cells in absence of CPT; AID 686978, 2013; 420,000 tested, 15% active; Potency, µM (highest dose often 46.2 µM), for inactives: at the top dose activity change, negative = growth inhibition, actives largely listed as inhibitors; DT40 Tdp1-/- hTDP1 cells, no CPT, ATP luminescence, 48 h; further: potency means the concentration at half of the fitted maximal effect; nearly all actives have a fitted effect of over 55% in size
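Camptothecin absent (DMSO only). Human TDP1-complemented DT40 knockout cells, 400 cells/well, 37 °C for minimum 48 hr; ATP measured via CellTiter-Glo, 30 min dark incubation, luminescence.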
TDP1 cell CPT: growth inhibition of DT40 Tdp1-/-;hTDP1 cells with camptothecin (screen for TDP1 inhibitors) | chicken DT40 Tdp1-/-;hTDP1 cells + 20 nM CPT, ATP luminescence, 48 h | Potency, µM (highest dose often 46.2 µM), without a hit: top-dose activity change, negative = growth inhibition, usual class: inhibitors | 420,000 tested, 12% active; further: potency means the concentration at half of the fitted maximal effect; nearly all actives have a fitted effect of over 55% in size
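Cell growth measured by CellTiter-Glo luminescence after a minimum 48 h, 37 C compound exposure with 20 nM CPT in Tdp1-knockout DT40 cells stably expressing hTDP1, seeded 400/well; qHTS titration format.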
Gal4-VP16 FLuc: inhibits Gal4-VP16 luciferase reporter, ROR gamma counter-screen; Drosophila S2 Gal4-VP16 UAS-luciferase, luminescence, 20 h; Potency, µM (highest dose often 53.6 µM), inactives show at the highest dose activity, negative = inhibition, actives largely listed as inhibitors; 310,000 tested, 3.5% active; AID 2546;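 further: Gal4-VP16 expression switched on by copper sulfate through the metallothionein promoter; potency means the concentration at half of the fitted maximal effect; nearly all actives have a fitted effect of over 50% in size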
ELG1 DNA repair: inhibitors of ELG1-dependent DNA repair in HEK293T cells. AID 504467. 330,000 tested, 2.3% active. HEK293T ELG1-luciferase reporter, luminescence, 16 h; DNA damage induced by 5-fluorouridine. Potency, µM (titrated, usually from 46.1 µM), for inactives: at the highest dose activity change, negative = inhibition, most hits filed as inhibitors; further: potency means the concentration at half of the fitted maximal effect; nearly all actives have a fitted effect of over 55% in size
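Step one: seed 2,000 cells per well. Step two: pin-transfer compound or DMSO alongside 5-fluorouridine. Step three: incubate 16 hr, 37 °C, 5% CO2. Step four: add ONE-Glo, wait 30 min, read luminescence.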
Starred values were filed as active, the others as inactive; ? = inconclusive; · = not tested or not shown; ! = not confirmed by another sample; [ ] = dose if it differs, or a comment. An excerpt weighted towards active compounds, which were near 21% of everything screened. Unless noted, the call rests on the fitted dose curve; in most records, active means well fitted curve in the direction sought with a large enough effect; inconclusive means small, poorly fitted or top-dose-only effect, or another doubt; inactive means no such curve, though single readings can be large; an effect the other way counts as inactive or inconclusive. On the % scale 0 is the no-effect control and ±100 the full control effect.

SMILES	RORgamma inh	IL-1B inflam inh	DT40 TDP1 no CPT	TDP1 cell CPT	Gal4-VP16 FLuc	ELG1 DNA repair
COC(=O)Cc1c(C)nc2nc(NCc3ccc(Br)cc3)[nH]n2c1=O	·	·	-6%	-14%	·	·
S=C(S)OC1CC2CC1C1CCCC21 (stereo unspecified)	·	-5	?	-2%	·	·
O=S(=O)(Cc1ncc(C(F)(F)F)cc1Cl)c1ccccc1	?	13	?	23µM*	-16%	27%
CC(OC(=O)c1ccco1)C(=O)Nc1nc(-c2ccccc2)cs1 (stereo unspecified)	·	20	16µM*	?	·	?
COc1cc(NC(=O)CCn2c(=S)[nH]c3ccccc3c2=O)cc(OC)c1OC	·	-10	-9%	-3%	·	·
O=C(NCc1cccs1)c1ccc(CSc2nc3cccnc3n2Cc2ccccc2F)cc1	·	·	23µM*	?	·	·
O=C(CCC(=O)c1ccc(F)cc1)Nc1cccc(S(=O)(=O)Nc2cccc(Cl)c2)c1	?	8	23µM*	15µM*	?	-27%
Cc1ccc([N+](=O)[O-])c(OCCCN2CCCCCC2)c1	-14%	-7	?	?	3%	13%
COc1ccc(-c2ccc(CN3C(CC(C)C)C(=O)N(Cc4cn(CCC5OCCCO5)nn4)CCS3(=O)=O)cc2)cc1OC (stereo unspecified)	·	1	?	13µM*	·	·
Oc1c(N=NC(=S)Nc2ccccc2F)c2ccccc2n1Cc1ccccc1Cl	2.2µM*	?	5.8µM*	6.5µM*	6.3µM*	-19%
c1ccc(-c2[nH]ncc2-c2ccnc3ccccc23)nc1	2µM*	·	·	·	3.2µM*	·
COc1ccc(Cl)c(NC(=O)C/C(C)=N/NC(=O)CCc2ccccc2)c1	6%	?	-18%	-15%	1%	1%
Cc1cc2c(cc1S(=O)(=O)NCCc1ccc(Cl)cc1)OCC(=O)N2	4%	15	-14%	-10%	0%	-22%
Cc1c(Nc2cc(N3CCCCCC3)c3nonc3c2[N+](=O)[O-])c(=O)n(-c2ccccc2)n1C	15%	14	-22%	3%	-3%	0%
Cn1cc(CN2CCC(C(=O)Nc3cccc(-c4cccc(F)c4)c3)CC2)cn1	-10%	-29	?	?	-5%	-7%
CC1CC(=O)N(c2ccc(C(C)C)cc2)C(=O)C1	3%	-1	-6%	8%	-4%	7%
COC(=O)c1c(C)[nH]c(C(=O)OC(C)C(=O)NC2CCCCC2C)c1C (stereo unspecified)	·	0	?	12µM*	·	·
O=C(Nc1ccc(Oc2ccccc2)nc1)C1CCCCN1Cc1ccco1 (stereo unspecified)	44%	40	4.1µM*	4.1µM*	4%	?
O=C(NCCc1nnc2n1CCN(Cc1ccc(F)cc1)CC2)c1ccco1	·	·	-1%	0%	·	·
CCOc1ccccc1NC(=O)c1ccccc1-c1ccccc1	44%	34	23µM*	?	2%	-5%
CC(=O)Nc1ccc(NC(=O)Cn2c(=O)ccc3cc(S(=O)(=O)N4CCC(C)CC4)ccc32)cc1	·	·	?	2%	·	·
Cc1ccc(OCCCCN2CCCC(C)C2)c([N+](=O)[O-])c1 (stereo unspecified)	11%	-5	23µM*	18µM*	9%	0%
O=C(COc1ccccc1-c1ccccc1)N/N=C/c1ccc2ccccc2c1	?	20	0.92µM*	1.2µM*	-25%	8%
COC(=O)/C=C/COc1ccccc1[N+](=O)[O-]	-28%	1	13µM*	9.2µM*	0%	?
Cc1cccc(OCC(=O)N2CCN(c3nnc(-c4ccccc4)c4ccccc34)CC2)c1	38%	-22	18µM*	?	-18%	?
SMILES	RORgamma inh	IL-1B inflam inh	DT40 TDP1 no CPT	TDP1 cell CPT	Gal4-VP16 FLuc	ELG1 DNA repair
C[C@@H]1COc2cccc(N3CCC[C@H]3CO)c2S(=O)(=O)N1	·	19	-28%	-1%	·	·
Cc1noc(C)c1S(=O)(=O)N1CCCC(C(=O)NCCC2=CCCCC2)C1 (stereo unspecified)	26%	14	16µM*	?	1%	-4%
CCOC(=O)C(C)/C(C)=N/NC(N)=S (stereo unspecified)	0.71µM*	-60*	?	18µM*	1.3µM*	1%
O=C(Nc1ccccc1)N1CCC2(CC1)CCN(C(=O)c1cccc(F)c1)CC2	-3%	·	?	-7%	-5%	·
COCCN1C[C@@H](CO)O[C@@H](n2cnc3c(NC4CC4)ncnc32)C1	·	?	2%	-14%	·	·
Cc1nc2cccnc2n1C1CCN(C(=O)Nc2ccccc2C(F)(F)F)CC1	·	·	6%	0%	·	·
CCc1nc2ccc(C(=O)NCCc3c[nH]c4ccccc34)cn2c1N(C=O)CCC(C)C	·	?	16µM*	21µM*	·	·
O=C(c1ccc2c(c1)N(Cc1ccc(F)cc1)C(=O)c1ccccc1S2=O)N1CCOCC1 (stereo unspecified)	·	·	3%	-10%	·	·
CC(c1c(O)c2ccccc2[nH]c1=O)C1(C)CCC(O)C(C)(C)O1 (stereo unspecified)	2%	24	?	?	1%	3%
CCC(C)[C@H](NC(=O)Nc1ccccc1F)C(=O)O (stereo partly specified)	16%	1	-18%	-3%	-7%	-1%
Fc1ccc2[nH]c3c(NCc4ccco4)ncnc3c2c1	·	·	8.9µM*	7.1µM*	·	·
CCC/C=C(\CCC)C(NS(=O)(=O)c1ccc(C(F)(F)F)cc1)c1ccc(-c2ccccc2)cc1 (stereo unspecified)	-34%	·	·	·	4%	·
CC(Sc1nncn1C)C(=O)Nc1ccc(Cl)cn1 (stereo unspecified)	6%	18	2%	-3%	-8%	25%
CCCn1nc2cc(C(=O)NCCc3cccs3)ccc2c1OCC	7%	-7	18µM*	-16%	?	?
COc1ccc(C(C)=NOC(=O)c2c(-c3ccccc3Cl)noc2C)cc1CN1CCOCC1	·	?	7.3µM*	?	·	·
COc1ccc(C2c3c(-c4ccccc4)n[nH]c3C(=O)N2c2ccc(C(=O)O)cc2)cc1 (stereo unspecified)	2%	9	-1%	1%	4%	11%
CN(C)CCN(C(=O)C1CCN(S(=O)(=O)c2cccs2)CC1)c1nc2ccccc2s1	·	-19	1%	11%	·	21%
O=C(/C=C/c1cccc(Cl)c1)c1ccc([N+](=O)[O-])o1	·	-102*	0.58µM*	0.58µM*	·	7.3µM*
